Source: PubChem BioAssay
Measured potencies and affinities stand elsewhere. Active and inactive are the calls of the source.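 Rule for the calls, unless noted: active = a dose-response fit showing signal loss, with half-maximal concentration no higher than twice the top tested dose; inconclusive = flat fit between 30% and 70% signal loss, or poor fit; inactive = the rest.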

Test: inducers of Cryptococcus neoformans cell lysis, dose response, AK release luminescence, cherry-picks (AID 687000;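 active = fitted dose curve reaches 40% lysis signal rise at or below the highest valid concentration tested for that sample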;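 note: luminescent detection of adenylate kinase leaking from lysed yeast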)
Conditions: C. neoformans lysis, adenylate kinase release luminescence, 4 h, 100% = twice the neutral-control signal; series mostly up to 15 µM
With `CCc1ccc(NC(=O)C2NC(=O)CC2c2ccccc2)cc1` (stereo unspecified) the outcome was “inactive”. For `COCC(=O)N1[C@H](C#N)[C@H](c2ccc(C#Cc3ccccc3F)cc2)[C@H]1CO`, the outcome was “inactive”. In the case of `C[C@H](CO)N1C[C@H](C)[C@H](CN(C)C(=O)NC2CCCCC2)OCCCC[C@H](C)Oc2ccc(NC(=O)C3CCCCC3)cc2C1=O`, the outcome is reported as “inactive”. For `CC(NC(=O)COc1ccc([N+](=O)[O-])cc1)c1ccccc1` (stereo unspecified), the outcome was “inactive”. For `O=C(Nc1ccccc1)N[C@@H]1CC[C@@H](CCNC(=O)c2ccccc2F)O[C@H]1CO`, the outcome was “inactive”. In the case of `C[C@H](CO)N1C[C@H](C)[C@H](CN(C)C(=O)c2ccccn2)Oc2ncc(-c3ccccc3)cc2C1=O`, the outcome is reported as “inactive”. In the case of `C[C@@H]1CN([C@H](C)CO)C(=O)c2cc(NS(=O)(=O)c3ccc(Cl)cc3)ccc2O[C@H]1CN(C)S(=O)(=O)c1ccc(F)cc1`, the outcome is reported as “inactive”. With `CCOC(=O)CNC(=O)CSc1ncnc2c1cnn2-c1ccc(OC)cc1` the outcome was “inactive”. In the case of `O=C([C@@H]1[C@@H](CO)[C@@H]2Cn3c(cccc3=O)[C@@H]2N1CCC(F)(F)F)N1CCCCC1`, the outcome is reported as “inactive”. For `O=C(C[C@@H]1CC[C@@H]2[C@H](COC[C@H](O)CN2Cc2cccc(C(F)(F)F)c2)O1)NCc1ccccc1`, the outcome was “inactive”. In the case of `CC=Cc1ccc2n(c1=O)C[C@H]1[C@H](CO)[C@@H](C(=O)NCc3ccc4c(c3)OCO4)[C@@H]2N1C(=O)C1CC1` (mixture of isomers), the outcome is reported as “inactive”. In the case of `Cc1cc(C)c(NC(=O)C2CCC(=O)N2)c(C)c1` (stereo unspecified), the outcome is reported as “inactive”. In the case of `CCCNC(=O)Nc1ccc2c(c1)C(=O)N(C)C[C@H](OC)[C@@H](C)CN(C(=O)CC)[C@@H](C)CO2`, the outcome is reported as “inactive”. For `CCCNC(=O)N1C[C@@H](O)COC[C@H]2O[C@H](CC(=O)N3CCN(C)CC3)CC[C@@H]21`, the outcome was “inactive”. In the case of `COc1ccc(NC(=O)N(C)C[C@H]2OCCCC[C@@H](C)Oc3ccc(N(C)C)cc3C(=O)N([C@H](C)CO)C[C@H]2C)cc1`, the outcome is reported as “inactive”. In the case of `COc1ccc(NC(=O)Nc2ccc3c(c2)C(=O)N([C@H](C)CO)C[C@H](C)[C@H](CN(C)C(=O)Cc2ccccc2)OCCCC[C@H](C)O3)cc1`, the outcome is reported as “inactive”. In the case of `COc1ccccc1CNC(=O)C[C@@H]1CC[C@@H]2[C@H](COc3ccc(NC(C)=O)cc3C(=O)N2C)O1`, the outcome is reported as “inactive”. In the case of `C[C@@H]1CCCCO[C@@H](CN(C)Cc2ccc3c(c2)OCO3)[C@@H](C)CN([C@H](C)CO)C(=O)c2cc(NS(=O)(=O)c3ccc(F)cc3)ccc2O1`, the outcome is reported as “inactive”. In the case of `Cc1ccccc1S(=O)(=O)N[C@H]1CC[C@H](CCNS(=O)(=O)c2cccc(F)c2)O[C@H]1CO`, the outcome is reported as “inactive”. In the case of `CNC(=O)C[C@@H]1CC[C@@H]2[C@H](COC[C@@H](O)CN2C(=O)Nc2ccc3c(c2)OCO3)O1`, the outcome is reported as “inactive”. For `O=C(CN(c1ccccc1)S(=O)(=O)c1ccc(F)cc1)NC1CCS(=O)(=O)C1` (stereo unspecified), the outcome was “inactive”. For `C[C@@H]1CN([C@H](C)CO)C(=O)c2cc(-c3cccc(F)c3)cnc2O[C@H]1CN(C)Cc1ccccc1`, the outcome was “inactive”. In the case of `O=C1CCC(C(=O)Nc2ccc(Cl)cc2)N1` (stereo unspecified), the outcome is reported as “inactive”. For `C[C@@H]1CN([C@@H](C)CO)C(=O)c2cccc(NS(=O)(=O)c3ccc(F)cc3)c2O[C@H]1CN(C)S(=O)(=O)c1ccc(Cl)cc1`, the outcome was “inactive”. In the case of `CCC(C)(C(=O)NC1CCCCC1)N(C(=O)C1CCC(=O)N1)c1ccccc1` (stereo unspecified), the outcome is reported as “inactive”. With `C[C@@H](NC(=O)C[C@H]1CC[C@@H](NC(=O)Cc2ccccn2)[C@@H](CO)O1)c1ccccc1` the outcome was “inactive”. In the case of `CCNC(=O)Nc1ccc2c(c1)C(=O)N(C)[C@H]1CC[C@H](CC(=O)N[C@@H](C)c3ccccc3)O[C@H]1CO2`, the outcome is reported as “inactive”. For `CN1CCN(C(=O)C[C@@H]2CC[C@H]3[C@@H](COC[C@H](O)CN3C(=O)Cc3ccccc3)O2)CC1`, the outcome was “inactive”. In the case of `O=C(Cc1ccccc1)N[C@H]1C=C[C@@H](CC(=O)N2CCOCC2)O[C@H]1CO`, the outcome is reported as “inactive”. For `CNC[C@H]1OCCCC[C@H](C)Oc2ccc(NC(=O)CCCN(C)C)cc2C(=O)N([C@H](C)CO)C[C@@H]1C`, the outcome was “inactive”. With `CN1[C@@H]2c3ccc(-c4cccnc4)c(=O)n3C[C@@H]2[C@@H](CO)[C@@H]1C(=O)N1CCc2ccccc2C1` the outcome was “inactive”. With `C[C@@H]1CCCCO[C@H](CN(C)C(=O)c2ccccc2)[C@@H](C)CN([C@@H](C)CO)C(=O)c2cc(NC(=O)c3ccccc3)ccc2O1` the outcome was “inactive”.

Test: HepG2 cell cytotoxicity, dose response, cytotoxicity control, cherry-picks, set 2 (AID 687002)
Conditions: HepG2 viability, ATP luminescence (CellTiter-Glo), 48 h; series mostly up to 26 µM
With `Cc1ccc(NC(=O)C2(C)CCN2C(=O)CC2CCCC2)cc1` (stereo unspecified) the outcome was “inactive”. For `O=C(NCC[C@H]1CC[C@@H](NS(=O)(=O)c2ccc(F)cc2)[C@H](CO)O1)c1ccc2c(c1)OCO2`, the outcome was “inactive”. For `N#C[C@@H]1[C@@H](c2ccccc2)[C@@H](CO)N1C(=O)Cc1ccccc1`, the outcome was “inactive”. With `CCS(=O)(=O)N1CCCCN2[C@H](CO)[C@@H](c3ccc(-c4ccc(C#N)cc4)cc3)[C@@H]2C1` the outcome was “inactive”. For `CO[C@H]1CN(C)C(=O)c2cc(NS(=O)(=O)c3ccc(C)cc3)ccc2OC[C@H](C)N(C)C[C@H]1C`, the outcome was “inactive”. With `CO[C@@H]1CN(C)C(=O)c2cc(NS(=O)(=O)c3ccc(C)cc3)ccc2OC[C@@H](C)N(C)C[C@@H]1C` the outcome was “inactive”. With `COc1ccc(CN(C)C[C@@H]2OCCCC[C@H](C)Oc3ccc(N(C)C)cc3C(=O)N([C@H](C)CO)C[C@@H]2C)cc1` the outcome was “inactive”. In the case of `CCc1ccc(NC(=O)C2NC(=O)CC2c2ccccc2)cc1` (stereo unspecified), the outcome is reported as “inactive”. In the case of `COCC(=O)N1[C@H](C#N)[C@H](c2ccc(C#Cc3ccccc3F)cc2)[C@H]1CO`, the outcome is reported as “inactive”. With `C[C@H](CO)N1C[C@H](C)[C@H](CN(C)C(=O)NC2CCCCC2)OCCCC[C@H](C)Oc2ccc(NC(=O)C3CCCCC3)cc2C1=O` the outcome was “inactive”. In the case of `CC(NC(=O)COc1ccc([N+](=O)[O-])cc1)c1ccccc1` (stereo unspecified), the outcome is reported as “inactive”. In the case of `O=C(Nc1ccccc1)N[C@@H]1CC[C@@H](CCNC(=O)c2ccccc2F)O[C@H]1CO`, the outcome is reported as “inactive”. With `C[C@H](CO)N1C[C@H](C)[C@H](CN(C)C(=O)c2ccccn2)Oc2ncc(-c3ccccc3)cc2C1=O` the outcome was “inactive”. In the case of `C[C@@H]1CN([C@H](C)CO)C(=O)c2cc(NS(=O)(=O)c3ccc(Cl)cc3)ccc2O[C@H]1CN(C)S(=O)(=O)c1ccc(F)cc1`, the outcome is reported as “inactive”. With `CCOC(=O)CNC(=O)CSc1ncnc2c1cnn2-c1ccc(OC)cc1` the outcome was “inactive”. In the case of `O=C([C@@H]1[C@@H](CO)[C@@H]2Cn3c(cccc3=O)[C@@H]2N1CCC(F)(F)F)N1CCCCC1`, the outcome is reported as “inactive”. In the case of `O=C(C[C@@H]1CC[C@@H]2[C@H](COC[C@H](O)CN2Cc2cccc(C(F)(F)F)c2)O1)NCc1ccccc1`, the outcome is reported as “inactive”. With `CC=Cc1ccc2n(c1=O)C[C@H]1[C@H](CO)[C@@H](C(=O)NCc3ccc4c(c3)OCO4)[C@@H]2N1C(=O)C1CC1` (mixture of isomers) the outcome was “inactive”. In the case of `Cc1cc(C)c(NC(=O)C2CCC(=O)N2)c(C)c1` (stereo unspecified), the outcome is reported as “inactive”. With `CCCNC(=O)Nc1ccc2c(c1)C(=O)N(C)C[C@H](OC)[C@@H](C)CN(C(=O)CC)[C@@H](C)CO2` the outcome was “inactive”. In the case of `CCCNC(=O)N1C[C@@H](O)COC[C@H]2O[C@H](CC(=O)N3CCN(C)CC3)CC[C@@H]21`, the outcome is reported as “inactive”. With `COc1ccc(NC(=O)N(C)C[C@H]2OCCCC[C@@H](C)Oc3ccc(N(C)C)cc3C(=O)N([C@H](C)CO)C[C@H]2C)cc1` the outcome was “inactive”. In the case of `COc1ccc(NC(=O)Nc2ccc3c(c2)C(=O)N([C@H](C)CO)C[C@H](C)[C@H](CN(C)C(=O)Cc2ccccc2)OCCCC[C@H](C)O3)cc1`, the outcome is reported as “inactive”. In the case of `COc1ccccc1CNC(=O)C[C@@H]1CC[C@@H]2[C@H](COc3ccc(NC(C)=O)cc3C(=O)N2C)O1`, the outcome is reported as “inactive”. With `C[C@@H]1CCCCO[C@@H](CN(C)Cc2ccc3c(c2)OCO3)[C@@H](C)CN([C@H](C)CO)C(=O)c2cc(NS(=O)(=O)c3ccc(F)cc3)ccc2O1` the outcome was “inactive”. In the case of `Cc1ccccc1S(=O)(=O)N[C@H]1CC[C@H](CCNS(=O)(=O)c2cccc(F)c2)O[C@H]1CO`, the outcome is reported as “inactive”. In the case of `CNC(=O)C[C@@H]1CC[C@@H]2[C@H](COC[C@@H](O)CN2C(=O)Nc2ccc3c(c2)OCO3)O1`, the outcome is reported as “inactive”. With `O=C(CN(c1ccccc1)S(=O)(=O)c1ccc(F)cc1)NC1CCS(=O)(=O)C1` (stereo unspecified) the outcome was “inactive”. In the case of `C[C@@H]1CN([C@H](C)CO)C(=O)c2cc(-c3cccc(F)c3)cnc2O[C@H]1CN(C)Cc1ccccc1`, the outcome is reported as “inactive”. With `O=C1CCC(C(=O)Nc2ccc(Cl)cc2)N1` (stereo unspecified) the outcome was “inactive”. With `C[C@@H]1CN([C@@H](C)CO)C(=O)c2cccc(NS(=O)(=O)c3ccc(F)cc3)c2O[C@H]1CN(C)S(=O)(=O)c1ccc(Cl)cc1` the outcome was “inactive”. For `CCC(C)(C(=O)NC1CCCCC1)N(C(=O)C1CCC(=O)N1)c1ccccc1` (stereo unspecified), the outcome was “inactive”. With `C[C@@H](NC(=O)C[C@H]1CC[C@@H](NC(=O)Cc2ccccn2)[C@@H](CO)O1)c1ccccc1` the outcome was “inactive”. With `CCNC(=O)Nc1ccc2c(c1)C(=O)N(C)[C@H]1CC[C@H](CC(=O)N[C@@H](C)c3ccccc3)O[C@H]1CO2` the outcome was “inactive”. In the case of `CN1CCN(C(=O)C[C@@H]2CC[C@H]3[C@@H](COC[C@H](O)CN3C(=O)Cc3ccccc3)O2)CC1`, the outcome is reported as “inactive”. In the case of `O=C(Cc1ccccc1)N[C@H]1C=C[C@@H](CC(=O)N2CCOCC2)O[C@H]1CO`, the outcome is reported as “inactive”. With `CNC[C@H]1OCCCC[C@H](C)Oc2ccc(NC(=O)CCCN(C)C)cc2C(=O)N([C@H](C)CO)C[C@@H]1C` the outcome was “inactive”. In the case of `CN1[C@@H]2c3ccc(-c4cccnc4)c(=O)n3C[C@@H]2[C@@H](CO)[C@@H]1C(=O)N1CCc2ccccc2C1`, the outcome is reported as “inactive”. In the case of `C[C@@H]1CCCCO[C@H](CN(C)C(=O)c2ccccc2)[C@@H](C)CN([C@@H](C)CO)C(=O)c2cc(NC(=O)c3ccccc3)ccc2O1`, the outcome is reported as “inactive”.
